Drawing on ChEMBL document CHEMBL2218924, “A broad activity screen in support of a chemogenomic map for kinase signalling research and drug discovery” (Biochem J, 2013), this text covers residual activity for 2 compounds.

Assay [1] deals with T1, Serine/threonine-protein kinase TAO2 (Homo sapiens) (UniProt Q9UL54).
T1 sequence (whole entry): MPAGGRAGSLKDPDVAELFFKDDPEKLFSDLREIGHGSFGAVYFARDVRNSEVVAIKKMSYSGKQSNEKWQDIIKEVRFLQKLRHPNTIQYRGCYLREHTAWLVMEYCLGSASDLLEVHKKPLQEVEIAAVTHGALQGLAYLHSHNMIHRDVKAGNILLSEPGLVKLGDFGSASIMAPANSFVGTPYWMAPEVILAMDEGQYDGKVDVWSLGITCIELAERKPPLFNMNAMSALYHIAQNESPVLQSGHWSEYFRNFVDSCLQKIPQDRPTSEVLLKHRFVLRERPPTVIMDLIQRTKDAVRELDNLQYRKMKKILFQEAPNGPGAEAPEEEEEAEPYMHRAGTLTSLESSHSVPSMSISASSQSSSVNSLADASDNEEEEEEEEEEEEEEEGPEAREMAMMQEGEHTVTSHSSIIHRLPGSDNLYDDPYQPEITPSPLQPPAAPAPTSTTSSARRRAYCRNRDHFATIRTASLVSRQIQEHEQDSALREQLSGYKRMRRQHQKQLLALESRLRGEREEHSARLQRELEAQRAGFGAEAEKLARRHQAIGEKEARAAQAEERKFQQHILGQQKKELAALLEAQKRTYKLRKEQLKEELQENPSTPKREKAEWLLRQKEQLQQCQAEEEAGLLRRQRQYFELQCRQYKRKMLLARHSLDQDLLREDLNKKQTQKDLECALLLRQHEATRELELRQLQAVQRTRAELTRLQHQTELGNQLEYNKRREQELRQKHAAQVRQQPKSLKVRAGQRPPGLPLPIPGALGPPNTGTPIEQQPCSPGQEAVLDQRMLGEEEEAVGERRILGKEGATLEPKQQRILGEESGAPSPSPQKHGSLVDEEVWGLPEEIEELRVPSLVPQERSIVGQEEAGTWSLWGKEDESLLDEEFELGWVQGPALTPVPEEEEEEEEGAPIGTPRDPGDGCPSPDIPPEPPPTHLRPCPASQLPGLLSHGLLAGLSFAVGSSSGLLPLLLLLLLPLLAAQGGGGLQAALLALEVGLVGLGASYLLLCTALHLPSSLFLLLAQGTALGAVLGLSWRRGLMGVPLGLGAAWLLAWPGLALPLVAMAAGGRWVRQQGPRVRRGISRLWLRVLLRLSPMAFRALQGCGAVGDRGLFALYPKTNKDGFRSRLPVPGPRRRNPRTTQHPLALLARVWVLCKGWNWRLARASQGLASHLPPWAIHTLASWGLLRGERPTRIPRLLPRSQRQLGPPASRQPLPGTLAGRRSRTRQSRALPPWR
The following applies: at 10 µM.

Assay [2] deals with T2, Serine/threonine-protein kinase TAO3 (Homo sapiens) (UniProt Q9H2K8).
T2 sequence (whole entry): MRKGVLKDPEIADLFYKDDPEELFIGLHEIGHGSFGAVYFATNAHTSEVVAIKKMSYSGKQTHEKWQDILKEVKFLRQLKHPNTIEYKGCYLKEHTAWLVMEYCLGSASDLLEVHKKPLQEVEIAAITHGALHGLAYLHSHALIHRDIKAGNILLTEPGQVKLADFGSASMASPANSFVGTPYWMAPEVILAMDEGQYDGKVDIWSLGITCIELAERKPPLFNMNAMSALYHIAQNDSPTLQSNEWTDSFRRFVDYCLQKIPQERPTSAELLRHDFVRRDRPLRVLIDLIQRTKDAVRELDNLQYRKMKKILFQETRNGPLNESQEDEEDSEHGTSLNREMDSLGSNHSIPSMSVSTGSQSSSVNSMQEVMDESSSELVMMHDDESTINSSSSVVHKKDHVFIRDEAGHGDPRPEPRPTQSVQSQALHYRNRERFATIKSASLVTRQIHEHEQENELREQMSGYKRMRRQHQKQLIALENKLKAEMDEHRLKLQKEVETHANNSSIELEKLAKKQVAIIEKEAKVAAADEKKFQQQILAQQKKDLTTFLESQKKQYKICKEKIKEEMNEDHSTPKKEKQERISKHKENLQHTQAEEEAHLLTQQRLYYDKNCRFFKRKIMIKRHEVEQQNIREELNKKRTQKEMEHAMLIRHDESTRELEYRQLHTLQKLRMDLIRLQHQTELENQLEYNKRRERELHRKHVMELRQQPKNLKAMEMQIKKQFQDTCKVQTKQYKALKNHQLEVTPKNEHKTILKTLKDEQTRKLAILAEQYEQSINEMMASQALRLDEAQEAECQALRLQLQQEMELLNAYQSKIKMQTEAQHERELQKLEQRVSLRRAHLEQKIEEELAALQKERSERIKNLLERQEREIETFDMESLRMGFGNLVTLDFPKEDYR
The note with it: at 1 µM.

Assay [3] deals with T2, Serine/threonine-protein kinase TAO3 (Homo sapiens). The following applies: at 10 µM.
For assay [4], the target named is T3, Serine/threonine-protein kinase TBK1 (Homo sapiens) (UniProt Q9UHD2).
T3 sequence (whole entry): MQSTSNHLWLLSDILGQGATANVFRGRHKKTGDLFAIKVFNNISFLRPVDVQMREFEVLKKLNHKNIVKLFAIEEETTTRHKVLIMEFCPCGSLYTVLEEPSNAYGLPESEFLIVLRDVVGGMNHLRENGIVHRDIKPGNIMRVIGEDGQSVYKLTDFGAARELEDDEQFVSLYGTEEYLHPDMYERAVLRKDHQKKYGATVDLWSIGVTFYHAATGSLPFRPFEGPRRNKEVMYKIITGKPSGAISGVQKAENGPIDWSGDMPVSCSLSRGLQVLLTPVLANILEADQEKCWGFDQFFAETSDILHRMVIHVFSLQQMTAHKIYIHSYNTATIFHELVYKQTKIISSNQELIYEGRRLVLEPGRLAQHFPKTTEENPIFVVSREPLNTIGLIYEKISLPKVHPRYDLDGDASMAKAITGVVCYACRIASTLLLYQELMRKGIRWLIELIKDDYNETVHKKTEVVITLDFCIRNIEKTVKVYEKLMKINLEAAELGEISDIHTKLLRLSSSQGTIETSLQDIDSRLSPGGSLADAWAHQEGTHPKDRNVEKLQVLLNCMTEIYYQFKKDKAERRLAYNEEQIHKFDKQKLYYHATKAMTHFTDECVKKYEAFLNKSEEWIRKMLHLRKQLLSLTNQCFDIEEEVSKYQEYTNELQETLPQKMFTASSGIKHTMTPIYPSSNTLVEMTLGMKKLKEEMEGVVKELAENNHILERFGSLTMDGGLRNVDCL
The note with it: at 1 µM.

Assay [5] has as its target T3, Serine/threonine-protein kinase TBK1 (Homo sapiens). The note with it: at 10 µM.
For assay [6], the target named is T4, TGF-beta receptor type-1 (Homo sapiens) (UniProt P36897).
T4 sequence (whole entry): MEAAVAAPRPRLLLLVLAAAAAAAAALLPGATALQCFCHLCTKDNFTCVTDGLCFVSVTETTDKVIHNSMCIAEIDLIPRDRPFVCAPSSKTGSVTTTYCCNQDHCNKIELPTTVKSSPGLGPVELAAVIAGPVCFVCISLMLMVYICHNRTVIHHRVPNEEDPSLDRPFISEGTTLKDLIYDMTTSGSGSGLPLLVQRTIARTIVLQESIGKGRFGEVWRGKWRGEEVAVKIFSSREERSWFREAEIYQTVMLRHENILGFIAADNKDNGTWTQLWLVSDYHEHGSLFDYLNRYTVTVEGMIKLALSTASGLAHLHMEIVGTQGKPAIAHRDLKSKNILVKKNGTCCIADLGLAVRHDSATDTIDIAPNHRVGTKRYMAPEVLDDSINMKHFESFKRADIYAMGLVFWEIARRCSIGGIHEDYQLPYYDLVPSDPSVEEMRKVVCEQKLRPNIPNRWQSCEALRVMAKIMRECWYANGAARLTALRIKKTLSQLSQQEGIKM
The following applies: at 1 µM.

Assay [7] deals with T4, TGF-beta receptor type-1 (Homo sapiens). The note with it: at 10 µM.
Assay [8] deals with Insulin-like growth factor 1 receptor (Homo sapiens) (UniProt P08069). The following applies: at 1 µM.
Insulin-like growth factor 1 receptor (Homo sapiens), sequence (P08069 31-736 limits assumed): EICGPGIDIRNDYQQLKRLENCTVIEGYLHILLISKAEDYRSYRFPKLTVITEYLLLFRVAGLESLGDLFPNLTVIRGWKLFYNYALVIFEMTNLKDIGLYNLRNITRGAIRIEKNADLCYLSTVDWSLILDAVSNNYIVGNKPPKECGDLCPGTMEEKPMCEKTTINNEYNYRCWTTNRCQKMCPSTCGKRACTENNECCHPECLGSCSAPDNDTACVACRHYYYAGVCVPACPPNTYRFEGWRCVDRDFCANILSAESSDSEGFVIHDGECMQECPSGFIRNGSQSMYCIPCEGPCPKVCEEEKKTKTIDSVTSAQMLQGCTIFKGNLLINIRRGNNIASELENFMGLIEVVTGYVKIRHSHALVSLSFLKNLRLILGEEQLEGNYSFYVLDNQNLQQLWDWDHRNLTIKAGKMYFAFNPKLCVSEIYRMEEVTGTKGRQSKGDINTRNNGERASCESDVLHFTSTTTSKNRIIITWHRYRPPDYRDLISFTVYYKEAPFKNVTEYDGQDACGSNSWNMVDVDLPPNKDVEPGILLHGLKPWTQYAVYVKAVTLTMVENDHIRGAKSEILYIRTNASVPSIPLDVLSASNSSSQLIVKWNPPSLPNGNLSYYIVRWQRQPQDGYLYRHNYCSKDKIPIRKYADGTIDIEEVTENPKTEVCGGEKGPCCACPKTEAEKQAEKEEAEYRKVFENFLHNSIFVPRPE
Insulin-like growth factor 1 receptor (Homo sapiens), sequence (P08069 741-1367 limits assumed): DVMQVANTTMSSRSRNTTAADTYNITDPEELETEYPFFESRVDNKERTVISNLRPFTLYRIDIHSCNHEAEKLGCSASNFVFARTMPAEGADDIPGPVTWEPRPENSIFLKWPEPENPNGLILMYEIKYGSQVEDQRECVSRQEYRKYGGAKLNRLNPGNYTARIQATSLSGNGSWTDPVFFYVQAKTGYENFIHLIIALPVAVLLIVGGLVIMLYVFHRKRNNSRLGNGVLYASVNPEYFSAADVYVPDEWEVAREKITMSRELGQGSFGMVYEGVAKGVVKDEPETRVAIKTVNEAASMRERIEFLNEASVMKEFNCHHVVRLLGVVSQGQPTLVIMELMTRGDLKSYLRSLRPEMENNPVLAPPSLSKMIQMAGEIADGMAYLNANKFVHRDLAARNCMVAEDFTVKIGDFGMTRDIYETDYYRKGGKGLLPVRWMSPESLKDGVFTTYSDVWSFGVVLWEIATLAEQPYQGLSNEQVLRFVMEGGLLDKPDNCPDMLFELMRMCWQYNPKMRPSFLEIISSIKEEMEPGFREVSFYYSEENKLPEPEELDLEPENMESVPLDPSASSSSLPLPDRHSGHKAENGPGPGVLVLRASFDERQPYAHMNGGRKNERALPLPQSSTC
Assay [9] has the same target. The following applies: at 10 µM.
Assay [10] addresses T5, Inhibitor of nuclear factor kappa-B kinase subunit alpha (Homo sapiens) (UniProt O15111).
T5 sequence (whole entry): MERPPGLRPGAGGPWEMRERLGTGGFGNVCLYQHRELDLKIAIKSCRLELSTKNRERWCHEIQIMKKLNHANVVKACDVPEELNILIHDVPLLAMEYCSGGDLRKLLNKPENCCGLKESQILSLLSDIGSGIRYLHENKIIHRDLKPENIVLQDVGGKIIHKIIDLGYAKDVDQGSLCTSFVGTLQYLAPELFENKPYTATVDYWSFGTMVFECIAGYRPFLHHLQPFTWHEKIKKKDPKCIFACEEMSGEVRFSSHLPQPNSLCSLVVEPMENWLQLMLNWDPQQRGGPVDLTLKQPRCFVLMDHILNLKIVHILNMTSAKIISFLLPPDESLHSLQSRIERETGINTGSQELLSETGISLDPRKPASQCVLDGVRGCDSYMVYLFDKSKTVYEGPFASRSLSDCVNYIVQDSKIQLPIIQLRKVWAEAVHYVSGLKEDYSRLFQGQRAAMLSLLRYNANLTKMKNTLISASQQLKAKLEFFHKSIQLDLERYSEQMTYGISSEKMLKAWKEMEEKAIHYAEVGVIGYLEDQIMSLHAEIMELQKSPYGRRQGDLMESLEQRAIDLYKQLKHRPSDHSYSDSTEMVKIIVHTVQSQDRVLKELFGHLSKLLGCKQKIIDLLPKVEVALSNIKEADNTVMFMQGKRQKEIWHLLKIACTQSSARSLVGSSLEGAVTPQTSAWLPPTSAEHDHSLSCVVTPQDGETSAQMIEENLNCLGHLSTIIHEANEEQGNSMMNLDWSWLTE
The note with it: at 1 µM.

Assay [11] addresses T5, Inhibitor of nuclear factor kappa-B kinase subunit alpha (Homo sapiens). The following applies: at 10 µM.
In assay [12] the target is T6, Inhibitor of nuclear factor kappa-B kinase subunit beta (Homo sapiens) (UniProt O14920).
T6 sequence (whole entry): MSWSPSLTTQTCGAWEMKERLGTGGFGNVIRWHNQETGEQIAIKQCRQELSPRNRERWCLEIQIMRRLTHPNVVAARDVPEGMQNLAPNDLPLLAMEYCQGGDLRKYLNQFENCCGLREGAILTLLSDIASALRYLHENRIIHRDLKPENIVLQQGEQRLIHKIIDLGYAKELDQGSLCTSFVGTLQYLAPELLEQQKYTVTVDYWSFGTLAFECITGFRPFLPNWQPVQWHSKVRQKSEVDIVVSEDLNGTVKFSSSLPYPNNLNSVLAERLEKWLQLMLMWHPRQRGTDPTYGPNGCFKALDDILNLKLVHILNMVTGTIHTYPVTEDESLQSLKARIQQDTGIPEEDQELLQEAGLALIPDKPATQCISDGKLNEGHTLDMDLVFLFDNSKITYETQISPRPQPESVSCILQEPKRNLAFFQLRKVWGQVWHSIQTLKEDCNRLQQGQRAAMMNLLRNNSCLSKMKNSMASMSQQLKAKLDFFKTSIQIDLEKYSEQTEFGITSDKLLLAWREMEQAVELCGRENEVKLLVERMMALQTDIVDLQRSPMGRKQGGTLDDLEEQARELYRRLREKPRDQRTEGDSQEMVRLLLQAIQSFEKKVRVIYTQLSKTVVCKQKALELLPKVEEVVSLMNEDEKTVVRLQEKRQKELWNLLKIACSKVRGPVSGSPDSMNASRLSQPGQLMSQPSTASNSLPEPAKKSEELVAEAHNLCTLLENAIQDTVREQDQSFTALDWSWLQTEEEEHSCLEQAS
The following applies: at 10 µM.

In assay [13] the target is Insulin receptor (Homo sapiens) (UniProt P06213). The note with it: at 10 µM.
Insulin receptor (Homo sapiens), sequence (P06213 28-758 limits assumed): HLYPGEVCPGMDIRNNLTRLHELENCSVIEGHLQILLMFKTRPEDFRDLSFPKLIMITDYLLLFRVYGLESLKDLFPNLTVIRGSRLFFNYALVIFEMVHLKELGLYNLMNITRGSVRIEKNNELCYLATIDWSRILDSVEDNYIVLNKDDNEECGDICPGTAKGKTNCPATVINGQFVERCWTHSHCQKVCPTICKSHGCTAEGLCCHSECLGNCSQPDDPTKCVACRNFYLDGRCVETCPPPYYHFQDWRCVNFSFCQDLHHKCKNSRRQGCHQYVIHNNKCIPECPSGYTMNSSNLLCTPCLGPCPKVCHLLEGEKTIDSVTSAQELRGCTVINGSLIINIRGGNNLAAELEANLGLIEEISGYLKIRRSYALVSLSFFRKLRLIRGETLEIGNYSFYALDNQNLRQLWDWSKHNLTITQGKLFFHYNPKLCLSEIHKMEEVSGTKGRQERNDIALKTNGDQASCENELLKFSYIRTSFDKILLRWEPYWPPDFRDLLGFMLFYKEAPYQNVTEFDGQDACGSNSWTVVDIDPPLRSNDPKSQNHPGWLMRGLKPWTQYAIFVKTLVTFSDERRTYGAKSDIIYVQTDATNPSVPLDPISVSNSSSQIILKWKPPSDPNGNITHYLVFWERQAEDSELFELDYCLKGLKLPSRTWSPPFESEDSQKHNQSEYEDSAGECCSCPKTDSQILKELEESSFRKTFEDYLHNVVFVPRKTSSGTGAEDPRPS
Insulin receptor (Homo sapiens), sequence (P06213 763-1382 limits assumed): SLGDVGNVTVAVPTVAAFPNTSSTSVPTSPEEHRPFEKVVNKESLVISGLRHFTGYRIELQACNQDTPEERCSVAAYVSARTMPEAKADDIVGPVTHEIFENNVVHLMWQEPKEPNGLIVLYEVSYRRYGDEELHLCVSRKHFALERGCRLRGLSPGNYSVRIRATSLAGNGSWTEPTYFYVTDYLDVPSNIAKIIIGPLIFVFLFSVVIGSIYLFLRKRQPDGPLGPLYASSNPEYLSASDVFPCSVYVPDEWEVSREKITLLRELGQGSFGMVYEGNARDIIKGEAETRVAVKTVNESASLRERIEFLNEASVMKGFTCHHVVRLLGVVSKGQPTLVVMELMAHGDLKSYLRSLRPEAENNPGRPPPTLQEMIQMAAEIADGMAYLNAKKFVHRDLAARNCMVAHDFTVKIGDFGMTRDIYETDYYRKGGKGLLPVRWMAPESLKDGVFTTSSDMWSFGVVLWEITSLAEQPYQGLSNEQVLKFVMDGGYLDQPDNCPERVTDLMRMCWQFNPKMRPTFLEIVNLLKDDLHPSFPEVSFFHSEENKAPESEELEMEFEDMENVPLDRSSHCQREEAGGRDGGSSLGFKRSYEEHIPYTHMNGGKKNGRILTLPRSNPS
Assay [14] has the same target. The note with it: at 1 µM.
Assay [15] shares this target. The following applies: at 10 µM. The source holds these as a separate data set.
In assay [16] the target is Interleukin-1 receptor-associated kinase 1 (Homo sapiens) (UniProt P51617). The note with it: at 1 µM.
Interleukin-1 receptor-associated kinase 1 (Homo sapiens), sequence (P51617 whole entry, looked up): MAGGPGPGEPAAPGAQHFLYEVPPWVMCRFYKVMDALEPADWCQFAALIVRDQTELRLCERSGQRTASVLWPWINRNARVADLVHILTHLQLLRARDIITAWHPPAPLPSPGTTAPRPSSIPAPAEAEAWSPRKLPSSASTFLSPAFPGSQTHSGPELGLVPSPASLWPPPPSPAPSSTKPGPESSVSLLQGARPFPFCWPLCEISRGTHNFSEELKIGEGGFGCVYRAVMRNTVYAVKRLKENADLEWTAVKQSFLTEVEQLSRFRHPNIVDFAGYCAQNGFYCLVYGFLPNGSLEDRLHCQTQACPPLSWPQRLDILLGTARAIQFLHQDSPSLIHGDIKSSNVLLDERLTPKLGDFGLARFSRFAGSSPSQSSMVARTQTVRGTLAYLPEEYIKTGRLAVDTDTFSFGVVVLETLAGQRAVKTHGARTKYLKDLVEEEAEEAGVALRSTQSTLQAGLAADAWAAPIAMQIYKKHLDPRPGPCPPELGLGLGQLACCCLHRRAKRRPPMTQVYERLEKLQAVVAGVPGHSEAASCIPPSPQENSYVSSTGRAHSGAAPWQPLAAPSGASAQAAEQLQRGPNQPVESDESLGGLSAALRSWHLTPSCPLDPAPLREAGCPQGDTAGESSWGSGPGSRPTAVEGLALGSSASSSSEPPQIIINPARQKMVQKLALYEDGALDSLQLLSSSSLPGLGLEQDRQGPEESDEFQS
Assay [17] shares this target. The following applies: at 10 µM.
In assay [18] the target is T1, Serine/threonine-protein kinase TAO2 (Homo sapiens). The note with it: at 1 µM.
In assay [19] the target is T6, Inhibitor of nuclear factor kappa-B kinase subunit beta (Homo sapiens). The following applies: at 1 µM.
Assay [20] concerns the target Insulin receptor (Homo sapiens) (UniProt P06213). The following applies: at 1 µM. The source holds these as a separate data set.

Take `COc1ccc2c(c[n+](C)c3c4cc5c(cc4ccc23)OCO5)c1OC`: the residual activity turned out to be 93% in [1]; 99% in [2]; 90% in [3]; 81% in [4]; 65% in assay [5]; 82% in [6]. Besides, the residual activity in assay [7] turned out to be 89%; in assay [8], 93%; in [9], 82%; in assay [10], 97%; in [11], 83%; in assay [12], 84%. Besides, the residual activity is 130% in assay [13]; 99% in assay [14]; 84% in assay [15]; 96% in assay [16]; 83% in assay [17].

Turning to `O=C1Nc2ccc3ncsc3c2/C1=C/c1c[nH]cn1`, the residual activity stood at 33% in [18]; 10% in [1]; 17% in assay [2]; 6% in assay [3]; 7% in [4]; 0% in assay [5]. Further, the residual activity is 68% in assay [6]; 38% in assay [7]; 94% in [8]; 60% in assay [9]; 8% in assay [10]; 1% in assay [11]. Also, the residual activity in [19] is 68%; in assay [12], 25%; in assay [20], 85%; in assay [13], 31%; in assay [14] it was 80%; in assay [15] it was 36%. Moreover, the values for the residual activity in assay [16] and in [17] were 28% and 7%, respectively.

Usually residual activity stands for the signal under treatment as a percentage of the control signal.
